Screens from PubChem.
Most compounds without a hit are left out; they make up all but 4.7% or so of the library.
D3 ag: agonists of human D3 dopamine receptor; P35462; D3R DiscoveRx beta-arrestin cells, luminescence, 90 min; max activation, %; 410,000 compounds, 0.58% hits; in the data active = max activation above about 30%; also: 0% is about no effect
Target sequence (P35462 whole entry, looked up): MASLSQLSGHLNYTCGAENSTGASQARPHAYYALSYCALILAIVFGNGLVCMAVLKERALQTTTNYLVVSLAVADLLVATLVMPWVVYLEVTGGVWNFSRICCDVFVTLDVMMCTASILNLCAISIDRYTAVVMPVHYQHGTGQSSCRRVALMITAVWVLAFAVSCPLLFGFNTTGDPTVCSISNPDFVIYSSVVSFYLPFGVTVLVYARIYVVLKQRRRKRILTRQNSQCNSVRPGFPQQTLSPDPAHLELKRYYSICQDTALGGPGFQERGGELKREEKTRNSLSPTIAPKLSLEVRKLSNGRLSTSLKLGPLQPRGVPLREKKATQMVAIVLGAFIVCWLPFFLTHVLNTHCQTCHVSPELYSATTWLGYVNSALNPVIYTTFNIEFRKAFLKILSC
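Cells at 1500/well, incubated overnight, then treated with pinned compounds (dopamine as control) for 90 min at 37 degrees C. DiscoveRx reagent added for 30 - 60 minutes at room temperature; luminescence read.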
TGFb SMAD3 inh: blocks TGF-b signaling. Potency, µM (top dose mostly 46.1 µM), for the others: at the top dose activity, negative = inhibition, most hits filed as inhibitors. 410,000 compounds, 1.2% hits. HepG2 CAGA-GFP TGF-b/SMAD3 reporter, GFP fluorescence, 18 h; TGF-beta stimulated, 500 pg/mL final; also: potency is read from the fitted curve at half-maximal effect; % is scaled to controls: 0 for no effect and ±100 for the full control effect; nearly all actives have a fitted effect of over 65% in size
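Inhibition of TGF-beta-driven CAGA-GFP reporter expression in HEPG2 cells is measured by cellular GFP fluorescence after 18 h stimulation with 500 pg/mL recombinant TGF-beta in 1% FBS medium at 37 degrees C.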
ATXN2 expr inh: inhibitors of ATXN2 expression. HEK-293 ATXN2-luciferase reporter, luminescence, 24 h. 360,000 compounds, 0.72% hits. Potency, µM (highest dose often 57 µM), for the others: at the highest dose activity change, negative = inhibition, most hits filed as inhibitors; also: potency is read from the fitted curve at half-maximal effect; % is scaled to controls: 0 for no effect and ±100 for the full control effect; nearly all actives have a fitted effect of over 55% in size
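ATXN2-luciferase reporter cells (luciferase flanked by upstream and downstream ATXN2 gene portions) were treated 24 h at 37 °C with compounds at up to 57 uM. SteadyGlo luminescence gave expression; GF-AFC fluorescence gave viability.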
S2 tox: viability counter-screen for ATXN expression inhibitors | 400,000 compounds, 0.49% hits | Potency, µM (doses to about 56.7 µM), actives largely listed as cytotoxic | S2 cells (HEK-293 line with an ATXN2-luciferase reporter) viability, CellTiter-Fluor protease fluorescence, 24 h | AID 651635; also: potency is read from the fitted curve at half-maximal effect; nearly all actives have a fitted effect of over 40% in size
DRD3 antagonist: D3 dopamine receptor (human) antagonism. D3R cells, DiscoveRx beta-arrestin luminescence, antagonist mode; active compounds read low. max response, negative = inhibition, %. 360,000 compounds, 2.5% hits. AID 652054; in the data active = max response below about -50%; inconclusive = no clear call, values can overlap the other calls; also: % is scaled to controls: 0 for no effect and ±100 for the full control effect
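Cells plated overnight at 1500 cells/well, then exposed to library compounds with dopamine controls for 90 minutes at 37 degrees C. DiscoveRx reagent added for 30–60 minutes at room temperature; luminescence read, quantitative HTS format.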
HepG2 viability: HepG2 cytotoxicity, counter-screen for TGF-b inhibitors. HepG2 CAGA-GFP viability, ATP luminescence, 18 h. Potency, µM (top dose mostly 46.1 µM), for the others: at the top dose activity change, negative = cytotoxicity, actives largely listed as cytotoxic. 410,000 compounds, 0.76% hits. AID 588856; also: potency is read from the fitted curve at half-maximal effect
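HepG2 CAGA-GFP cells (1000/well, DMEM with 1% FBS) received compound, then TGF-beta at 500 pg/mL final, and were incubated 18 hours at 37 degrees C. Viability was read by CellTiter-Glo luminescence. Media-only wells were set as complete cell-killing and DMSO as no toxicity.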
Active calls of the source: *; i = inactive; u = inconclusive; x = no result given; ! = not confirmed by another sample; [ ] = another dose, or the depositor's remark. Unless noted, calls follow the shape of the dose curve; as a rule, active = well fitted curve in the direction sought with a large enough effect; inconclusive = small, poorly fitted or top-dose-only effect, or another doubt; inactive = no such curve, though single readings can be large; an effect the other way counts as inactive or inconclusive.

SMILES | D3 ag | TGFb SMAD3 inh | ATXN2 expr inh | S2 tox | DRD3 antagonist | HepG2 viability
NS(=O)(=O)c1ccc(NC(=S)NCc2ccccc2Cl)cc1 | -8 | -27% | -4% | i | -68* | -14%
COc1ccc2cc(C(=O)C3CCCN(Cc4cnc(N5CCOCC5)s4)C3)ccc2c1 (configuration not stated) | -16 | u | u | i | 3 | -28%
CCCCn1cnc2c(=O)[nH]c(N)nc21 | x | 3% | x | x | x | -3%
COc1cc2c(NC3CCN(C)CC3)nc(N3CCCN(C)CC3)nc2cc1OCCCCCCN(C)C | x | u | x | x | x | 0%
COC(c1ccccc1)(c1ccccc1)[C@H](Oc1nc(C)cc(C)n1)C(=O)O | 8 | x | -8% | i | x | x
CCOC(=O)c1cnn(-c2ccccc2)c1NC(=O)C(F)(F)C(F)(F)C(F)(F)F | -4 | -17% | -2% | i | -68* | -49%
COc1ccc(OC)c(C2C(C(=O)c3sc(C)nc3C)=C(O)C(=O)N2CCN2CCOCC2)c1 (configuration not stated) | -9 | -3% | -15% | i | -56* | -1%
C[C@H](CO)N1C[C@H](C)[C@@H](CN(C)C(=O)Nc2ccc(C(F)(F)F)cc2)Oc2c(NC(=O)NC3CCCCC3)cccc2C1=O | 1 | u | u | 28µM* | -20 | -32%
OC[C@@H]1[C@@H](c2ccc(Cl)cc2)C(c2ccc(F)cc2)=NN1c1ccccc1 | 7 | u | -17% | x | 19 | -100%
Nc1ncc([N+](=O)[O-])c(N2CCCCCC2)n1 | -6 | -12% | 5% | i | 0 | 7.1µM*
CC1Nc2ncnc(N3CCN(c4ccccn4)CC3)c2N(Cc2ccccc2)C1=O (configuration not stated) | -45 | -20% | 2% | i | -106* | 4%
COc1ccc(-c2ccnc3c2c(=O)n(C)c(=O)n3C)cc1OC | -6 | 8% | 3% | i | x | -17%
CCOC(=O)C1(CCOc2ccccc2)CCN(Cc2cccc(OCCO)c2)CC1 | -12 | 23% | -8% | i | -16 | -25%
OC(CN1CCN(c2ccccc2Cl)CC1)c1ccccc1 (configuration not stated) | -2 | -10% | -8% | i | -84* | -1%
CCc1ccc(S(=O)(=O)Nc2ccc(O)c3ccccc23)cc1 | 0 | u | x | i | -13 | -104%
Clc1cccc(N2CCN(c3c4c(nc5nncn35)CCC4)CC2)c1 | 7 | x | x | x | x | -44%
Nc1ccc(C=O)cc1 | x | u | x | x | x | -19%
CCOC(=O)c1ccccc1NC(=O)CSc1cn(CC(=O)N2CCCCCC2)c2ccccc12 | -4 | 0% | x | x | x | -20%
CC1(CN2CCC(n3c(=O)[nH]c4ccccc43)CC2)OCc2ccccc2-n2cccc21 (configuration not stated) | -18 | x | u | u | x | x
COc1ccc2nc(N=Nc3ccc(O)c4ccccc34)sc2c1 | -8 | u | 14µM* | 14µM* | -26 | -12%
OCCC1CN(Cc2ccccc2O)CCN1CCCc1ccccc1 (configuration not stated) | -6 | -8% | x | i | -75* | -28%
Cc1cc(N(C)C)c(C)cc1/C=C/c1ccnc2ccccc12 | x | -25% | x | x | x | -42%
Cc1ccn2cc(-c3ccc(O)c(O)c3)nc2c1 | 0 | 11µM* | x | u | -10 | -66%
Cc1ccc(NS(=O)(=O)c2ccc3[nH]c4c(c3c2)CCCCC4)cc1 | -5 | u | u | u | x | -104%
CCN(CC)CCOc1ccc(C(=C(Cl)c2ccccc2)c2ccccc2)cc1 | x | x | 7% | x | x | x
SMILES | D3 ag | TGFb SMAD3 inh | ATXN2 expr inh | S2 tox | DRD3 antagonist | HepG2 viability
CCCc1cc(=O)oc2cc(C)cc(OCC(=O)NC3CCN(Cc4ccccc4)CC3)c12 | -20 | -1% | x | i | -28 | -22%
CCC(=O)Nc1cccc(-c2nnc(SCC(=O)NCc3ccco3)n2C)c1 | -10 | -1% | -12% | i | 5 | -4%
CCOc1ccc(NC(=O)CCN2CCN(c3ccccc3F)CC2)cc1 | 13 | 17% | -21% | u | u | -21%
COc1cc(/C=C2\SC(=O)N(CC(=O)Nc3cccc(C)c3)C2=O)cc([N+](=O)[O-])c1O | 38* | -3% | -32% | u | 39 | -12%
CCS(=O)(=O)c1ncc(Cl)c(C(=O)N2CCN(c3cccc(Cl)c3)CC2)n1 | -25 | 1µM* | x | x | x | 3.2µM*
Cc1ccc(S(=O)(=O)N(C)Cc2ccc(C(=O)N/N=C/c3ccc(OC(F)F)cc3)cc2)cc1 | 0 | u | u | 11µM* | -7 | 5%
CC(=O)NC(c1ccco1)c1cc(Cl)c2cccnc2c1O (configuration not stated) | x | u | 8.9µM* | u | x | -37%
COc1ccc(C2c3c(n(C)c4ccccc34)C(=O)N2CC(=O)Nc2cccc(F)c2)cc1 (configuration not stated) | -21 | 0% | x | x | x | -17%
COC(=O)C(CC(C)C)NC(=O)C(Cc1ccccc1)NC(=O)C1CCCN1C(=O)OC(C)(C)C (configuration not stated) | -9 | 15% | -15%[11.3 µM] | i | -17 | 1%
CC(=O)N1CCc2c(sc(NC(=O)Cc3ccc(F)cc3)c2C(N)=O)C1 | -2 | 4% | x | i | 1 | 11µM*
CCN(CC)CC#CCC(O)(c1ccccc1)c1ccc(Br)cc1 (configuration not stated) | -9 | u | x | u | -24 | -36%
COc1ccc2[nH]c3c(N4CCC(O)(c5cccc(C(F)(F)F)c5)CC4)ncnc3c2c1 | 7 | u | 28µM* | u | -11 | -98%
Cc1ccc(NC(=O)CCN2CCCCC2)cc1 | -21 | 1% | x | i | -16 | 3%
CCOC(=O)C(CCCCOc1cccc(CC)c1)C(=O)OCC | 10 | 10% | -5% | i | -18 | -15%
COc1ccc(/C=C/C2=CC(C)(C)NC(=S)N2)cc1OC | 1 | -20% | -23% | i | u | -17%
CSc1nc(NCc2ccccc2)c2c3c(sc2n1)CN(C)CC3 | 0 | 27% | 5% | i | -76* | -25%
CC(C)C[C@@H](CO)N(Cc1ccccc1)S(=O)(=O)N(Cc1ccccc1)[C@H](CO)CC(C)C | 48* | 11µM*! | u | u | 129 | -115%
CN1CCN(CC(O)COC(c2ccc(Cl)cc2)c2ccc(Cl)cc2)CC1 (configuration not stated) | -5 | u | x | i | -24 | 10µM*
O=C(CCCN1C(=O)/C(=C/c2cccc(Br)c2)SC1=S)Nc1ccccn1 | 0 | -12% | 10µM* | u | u | -18%
